Assay outcomes (PubChem BioAssay)
Only a sample is shown.
aSyn 5UTR act: Activators via SNCA 5'UTR binding, MLPCN | alpha-synuclein 5'UTR reporter, activators screen | activity score, % (tested at 7.5 µM), hits read low | 7.1% of 300,000 active | AID 1814; in the data active = activity score below about -60%
Hits are given with their value; – = inactive.

SMILES	aSyn 5UTR act
Brc1ccc2ncnc(NCc3ccco3)c2c1	-63.8
CC(C)OC(=O)Nc1ccc2c(c1)N(C(=O)N1CCN(C)CC1)c1ccccc1CC2	-62.2
CN1CCN(/N=C/c2ccc(N(c3ccccc3)c3ccccc3)cc2)CC1	–
CC(C)(C)NC(=O)CSc1ncnc2c1cnn2-c1ccccc1	-73.1
CC(=O)O[C@H]1C(=O)[C@@]2(C)[C@H]([C@H](OC(=O)c3ccccc3)[C@]3(O)C[C@H](OC(=O)[C@H](O)C(NC(=O)c4ccccc4)c4ccccc4)C(C)=C1C3(C)C)[C@]1(OC(C)=O)CO[C@@H]1C[C@@H]2O (stereo partly drawn)	–
CCCC(=O)Nc1ccc(NC(=O)c2ccccc2F)cn1	-90.4
Nc1[nH]c(N=NC(=O)c2ccccc2O)c2ccccc12	-150.3
O=C(COc1ccc(F)cc1Br)NCc1ccccn1	-88
CCCCSc1nnc2c(n1)[nH]c1ccccc12	-134.7
Cc1csc(NC(=O)CSc2ccccc2F)n1	-87.5
Nc1nn2cc(-c3ccc(Br)cc3)nc2c2ccccc12	-165
Oc1ccc(/C=N\Nc2nncc(-c3ccccc3)n2)cc1	-174
C/C(=N/NC(=O)C(O)(c1ccccc1)c1ccccc1)c1ccc([N+](=O)[O-])o1	-66
Cc1cccc(NC(=O)c2cc3c(s2)-c2c(C)cccc2OC3)n1	-144
CC(C)NC(=O)c1ccccc1NC(=O)/C=C/c1cccc([N+](=O)[O-])c1	–
CN(C)c1ccc(/C=C/C(=O)c2ccccc2O)cc1	-197
O=C(/C=C/c1c(F)cccc1Cl)Nc1nc2ccccc2[nH]1	-313.8
COc1cccc(/C=N/NC(=O)c2cc3cc([N+](=O)[O-])ccc3s2)c1O	–
Clc1ccc(Oc2cnc3ccccc3n2)cc1	-80
COc1ccc(C(=O)COC(=O)c2cccc(-n3cnnn3)c2)c(OC)c1	-104
O=C(Nc1ccc2c(c1)oc1ccccc12)N1CCOCC1	-139.6
COc1ccc(-c2oc3ncn(CCN4CCOCC4)c(=N)c3c2-c2ccc(OC)cc2)cc1	–
CCC(=O)Nc1cccc(NC(=S)NC(=O)c2cc3ccccc3o2)c1	-132.7
COc1ccc2c(c1)-c1nc(NC(=O)c3cccs3)sc1CC2	-122.3
COc1ccc(-c2cc(-c3cc(OC)ccc3O)[nH]n2)cc1	-199
SMILES	aSyn 5UTR act
O=C(Nc1nccs1)c1ccc(Cl)s1	-106
c1cnc(SCCOc2cccc3ccccc23)nc1	-186
Cc1cccc(OCCCn2c(CO)nc3ccccc32)c1	-84
COCc1cc(C)nc(SCC(=O)Nc2nc(C)cs2)c1C#N	–
CCC1CCc2sc(C(=O)NCc3ccccn3)cc2C1 (stereo not drawn)	-92
COc1cc(C)ccc1OCCOc1ccccc1Cl	-208.0
COc1cccc(C(=O)NCCC2=CCCCC2)c1OC	-117
CC1(C)Oc2cc3oc(-c4cc(O)cc(O)c4)cc3cc2CC1O (stereo not drawn)	–
CCOc1ccc(Nc2ncnc3c2nnn3Cc2ccccc2)cc1	-79.2
CN1CCN(/N=C/c2cccc(Cl)c2Cl)CC1	-72
Cc1ccc(CSc2nnc(SCC(=O)N/N=C/C=C/c3ccccc3[N+](=O)[O-])s2)cc1	–
C/C(=N/N=C/c1ccc(N(C)C)cc1)c1ccccc1	-160
Cn1cc(SCC(=O)Nc2ccc3c(c2)OCCO3)c2ccccc21	-77.8
CC(C)(C)c1nnc(NC(=O)Nc2ccc(Cl)cc2)s1	-114
Nc1ccc2nc3c(=O)n(C4CCCCC4)c(=O)[nH]c3nc2c1	-130
COc1ccc(NC(=S)N2CCc3ccccc32)cc1OC	-82.5
O=C(O)c1ccc(-c2noc(-c3ccccc3C(F)(F)F)n2)cc1	-108.8
O=C(/C=C/c1cccnc1)c1cccc(O)c1	-88
Cc1ccc(OCc2ccc(C(=O)N3CCOCC3)cc2)cc1C	-65.5
Cc1ccsc1/C=N/NC(=O)c1sccc1C	-167
CC(=O)c1cccc(NC(=O)c2cc3nc(C)cc(C)n3n2)c1	-138.5
Brc1ccc(Nc2nc(-c3cccnc3)cs2)cc1	-161
COc1ccc(CC(=O)O/N=C(\N)c2ccccn2)cc1	-76
O=C(/C=C/c1ccccc1)Nc1ccc(Br)cn1	-125
COc1ccc(C(=O)Nc2ccnc(-c3cccnc3)n2)cc1	-166.0
SMILES	aSyn 5UTR act
Cc1onc(-c2ccccc2Cl)c1C(=O)N1CCN(c2cccc(Cl)c2)CC1	–
Cn1c(=O)oc2cc(S(=O)(=O)CCC(=O)Nc3ccccc3)ccc21	-64.0
Cc1cccc(NC(=O)c2cc([N+](=O)[O-])ccc2Cl)c1O	-85
COc1ccc(CNC(=S)Nc2ccc(F)c(Cl)c2)cc1	-109
Nc1cc(C2CCCC2)nn1-c1ccccc1	-128
BrC(=C\c1ccccc1)/C=N/Nc1nc2ccccc2[nH]1	-158.4
COc1ccc2cc3c(N)nn(C(=O)c4ccccc4Cl)c3nc2c1	–
O=C(N/N=C/c1ccc(OCC(=O)N2CCCCC2)cc1)c1ccccc1O	-74.1
Fc1ccc(-c2csc(N3CCC(c4ccccc4)C3)n2)cc1 (stereo not drawn)	-199
O=C(c1cc(-c2ccc(F)cc2)on1)N1CCOCC1	-111
O=C(NCc1ccccc1)c1ccc(-c2ccccc2F)o1	-155.1
Cc1cc2nnc(SCC(=O)NCc3ccco3)n2c2ccccc12	-184.1
COc1ccc(Cl)cc1C(=O)Nc1ccc2c(c1)OCO2	-130
CN1C(=O)/C(=C2\SC(N3CCCCCC3)=NC2=O)c2ccccc21	-153
